# According to PubChem BioAssay:
# Active and inactive are the calls of the source. Unless noted, the rule behind the calls is not given here.
# Tests used:
# [1] = A549 cell viability effects, profiling panel, calcein-AM fluorescence, 48 h, basal (AID 1162); conditions: higher = more signal; note: test concentration not given here
# [2] = adipocyte viability effects, profiling panel, cell-based, 3T3-L1 adipocytes, calcein-AM fluorescence, 48 h, basal (AID 1163); conditions: 3T3-L1 adipocytes viability, higher = more signal; note: test concentration not given here
# [3] = HepG2 cell viability effects, profiling panel, calcein-AM fluorescence, 48 h, basal (AID 1164); conditions: higher = more signal; note: test concentration not given here
# [4] = MM1S cell viability effects, profiling panel, calcein-AM fluorescence, 48 h, basal (AID 1165); conditions: higher = more signal;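 note: viability of MM1S multiple myeloma cells under basal unstimulated conditions; test concentration not given here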
# [5] = basal RPMI8226 viability, no added stimulus, profiling panel, cell-based, calcein-AM fluorescence, 48 h, PK04 Diversity Set (AID 1166); conditions: RPMI8226 myeloma viability, higher = more signal;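 note: cells grown under basal conditions without added stimulus; test concentration not given here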
# [6] = basal HepG2 mitochondrial membrane potential changes, profiling panel, cell-based, JC-1 fluorescence, 24 h, 100 nL compound (AID 1167); conditions: higher = more signal; note: test concentration not given here
# [7] = basal 3T3-L1 adipocyte mitochondrial potential changes, profiling panel, cell-based, JC-1 fluorescence, 3T3-L1 adipocytes, 24 h, 100 nL compound (AID 1168); conditions: JC-1 mitochondrial fluorescence, higher = more signal, called active from +8 up or from −8 down; note: test concentration not given here
# [8] = basal RPMI8226 mitochondrial membrane potential changes, profiling panel, cell-based, JC-1 fluorescence, 24 h, 100 nL compound (AID 1169); conditions: RPMI8226 myeloma, JC-1 mitochondrial potential fluorescence, higher = more signal; note: test concentration not given here
# [9] = basal MM1S mitochondrial membrane potential changes, profiling panel, cell-based, JC-1 fluorescence, 24 h, 100 nL compound (AID 1170); conditions: higher = more signal; note: test concentration not given here
# [10] = A549 lung cancer cell viability effects, profiling panel, resazurin fluorescence, 24 h, PK04 Diversity Set (AID 1171); conditions: higher = more signal, called active from +8 up or from −8 down; note: test concentration not given here
# [11] = HepG2 liver cancer cell viability effects, profiling panel, resazurin fluorescence, 24 h, PK04 Diversity Set (AID 1172); conditions: higher = more signal; note: test concentration not given here
# [12] = basal S. cerevisiae growth modulation, no modifier, primary screen, OD600, strain BY4716, 24 h, basal condition (AID 1173); conditions: OD600, 24 h, higher = more signal, called active from +8 up or from −8 down
# [13] = MM1S myeloma cell viability, profiling panel, resazurin fluorescence, basal, 24 h, PK04 Diversity Set (AID 1174); conditions: higher = more signal, called active from +8 up or from −8 down;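 note: MM1S multiple myeloma cell line; test concentration not given here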
# [14] = target: Dihydroorotate dehydrogenase (quinone), mitochondrial (Plasmodium falciparum (isolate 3D7)) (UniProt Q08210); experiment: PfDHODH enzyme inhibitors, primary screen, biochemical, C-terminal His tag, absorbance 600 nm (AID 1175); conditions: DCIP absorbance 600 nm, higher = more signal, called active from +8 up or from −8 down;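 note: recombinant parasite enzyme with a five histidine tag at its C terminus; test concentration not given here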
# Sequence of Dihydroorotate dehydrogenase (quinone), mitochondrial (Plasmodium falciparum (isolate 3D7)) (Q08210 whole entry, looked up): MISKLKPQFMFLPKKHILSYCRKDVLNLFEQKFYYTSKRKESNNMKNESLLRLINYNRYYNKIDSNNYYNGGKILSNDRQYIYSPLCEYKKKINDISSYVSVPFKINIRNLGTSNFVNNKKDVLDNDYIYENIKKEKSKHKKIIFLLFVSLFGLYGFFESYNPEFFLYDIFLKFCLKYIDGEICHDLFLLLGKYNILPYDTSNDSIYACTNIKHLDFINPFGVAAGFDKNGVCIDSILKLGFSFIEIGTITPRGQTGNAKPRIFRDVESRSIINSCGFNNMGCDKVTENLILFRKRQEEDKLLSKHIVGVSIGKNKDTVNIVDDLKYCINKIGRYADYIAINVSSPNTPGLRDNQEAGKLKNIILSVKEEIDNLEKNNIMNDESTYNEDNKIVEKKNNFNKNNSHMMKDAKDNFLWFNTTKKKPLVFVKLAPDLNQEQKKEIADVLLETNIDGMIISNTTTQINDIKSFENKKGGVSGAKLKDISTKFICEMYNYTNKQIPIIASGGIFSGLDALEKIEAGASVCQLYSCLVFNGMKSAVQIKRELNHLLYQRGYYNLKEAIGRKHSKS
# [15] = P. aeruginosa biofilm formation inhibitors, primary screen, strain PAO1, LB-PBS medium, absorbance 600 nm (AID 1176); note: test concentration not given here; conditions: P. aeruginosa PAO1 growth/biofilm, A600, 12 h; higher = more signal
# [16] = S. cerevisiae RM11-1a growth modifiers, primary screen, strain RM11-1a, OD600, basal, 24 h (AID 1177); conditions: OD600, 24 h, higher = more signal, called active from +8 up or from −8 down;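 note: cultures grown under basal conditions with no added stressor; test concentration not given here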
# [17] = E. coli acrAB mutant growth effects, primary screen, E. coli filamentation inducers, strain DRC39, OD650, 24 h (AID 1178); conditions: higher = more signal, called active from +8 up or from −8 down;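 note: growth measured as culture turbidity by optical density at 650 nm; test concentration not given here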
# [18] = E. coli acrAB mutant growth effects, primary screen, E. coli filamentation inducers, strain DRC39, OD650, 48 h (AID 1179);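 note: screen aims at cell division blockers that make cells filament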; conditions: E. coli DRC39 delta-acrAB growth, higher = more signal, called active from +8 up or from −8 down
# [19] = RPMI8226 myeloma cell viability, profiling panel, resazurin fluorescence, basal, 24 h, PK04 Diversity Set (AID 1180); conditions: higher = more signal;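 note: RPMI8826 multiple myeloma cell line at 5000 cells per well; test concentration not given here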
# [20] = target: E3 ubiquitin-protein ligase XIAP (Homo sapiens) (UniProt P98170); experiment: XIAP binders, primary screen, biophysical, small-molecule microarray, fluorescence 635 nm (AID 1181); conditions: small-molecule microarray binding, higher = more signal;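 note: score merges 667 nm emission and signal to noise over triplicate slides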
# Sequence of E3 ubiquitin-protein ligase XIAP (Homo sapiens) (P98170 whole entry, looked up): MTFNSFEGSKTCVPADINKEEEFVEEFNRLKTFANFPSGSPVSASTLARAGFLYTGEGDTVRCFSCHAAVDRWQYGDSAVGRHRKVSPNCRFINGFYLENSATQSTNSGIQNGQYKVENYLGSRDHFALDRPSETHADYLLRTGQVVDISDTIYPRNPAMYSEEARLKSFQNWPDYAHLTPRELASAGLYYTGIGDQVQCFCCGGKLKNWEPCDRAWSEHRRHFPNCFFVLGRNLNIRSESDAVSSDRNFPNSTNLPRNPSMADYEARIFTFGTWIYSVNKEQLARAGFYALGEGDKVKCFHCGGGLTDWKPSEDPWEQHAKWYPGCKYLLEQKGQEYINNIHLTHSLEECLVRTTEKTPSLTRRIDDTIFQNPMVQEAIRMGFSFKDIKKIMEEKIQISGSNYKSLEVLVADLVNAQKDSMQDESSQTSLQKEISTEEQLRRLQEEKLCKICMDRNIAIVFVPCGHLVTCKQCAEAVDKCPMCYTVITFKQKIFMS
SMILES,z-score [1],z-score [2],z-score [3],z-score [4],z-score [5],z-score [6],z-score [7],z-score [8],z-score [9],z-score [10],z-score [11],z-score [12],z-score [13],composite z-score [14],z-score [15],z-score [16],z-score [17],z-score [18],z-score [19],composite z-score [20]
CCOC(=O)C[C@H]1[C@H](OC(=O)c2ccccc2-c2ccccc2)[C@@H](NC(=O)c2ccc(-c3ccccc3)cc2)c2cc(OCCCO)ccc2N1C(=O)Cc1ccc(OC)cc1,-0.183,-0.367,0.29,0.0542,-0.997,0.181,-0.421 (inactive),-0.616,0.103,0.0911 (inactive),-0.235,-0.034 (inactive),-0.0275 (inactive),-1.29 (inactive),0.2 (inactive),-0.28 (inactive),-0.489 (inactive),-0.628 (inactive),0.364,-0.16
O=C1c2ccccc2[C@@]2(Cc3ccccc3N(CC(F)(F)F)C2=O)[C@H](c2ccc(CO)cc2)N1C1CCCCC1,-0.449,0.747,-0.0145,0.129,-1.27,-0.0304,0.701 (inactive),1.06,0.933,0.304 (inactive),-0.0665,0.713 (inactive),1.07 (inactive),-24.3 (active),0.379 (inactive),-0.572 (inactive),0.172 (inactive),-0.411 (inactive),0.748,-0.2
CC(C)(C)OC(=O)CC[C@]1(C(=O)N2CCCCC2)N=C(c2ccc(OCCCO)cc2)O[C@H]1c1ccccc1,2.04,1.24,1.01,0.523,-1.04,2.2,2.09 (inactive),-0.123,0.317,-0.354 (inactive),-0.302,-1.05 (inactive),-1.37 (inactive),-0.892 (inactive),0.0937 (inactive),-0.374 (inactive),0.627 (inactive),0.837 (inactive),-0.128,0.354
CCCCCCc1nc(-c2cc(C)c(OC)c(C)c2)cc2c1[Si](C(C)C)(C(C)C)O[C@H]2c1ccccc1,0.723,-0.185,-0.59,-0.0523,-0.942,0.201,-0.152 (inactive),0.77,-0.683,0.732 (inactive),0.0796,0.54 (inactive),0.0808 (inactive),-0.292 (inactive),-0.334 (inactive),0.315 (inactive),0.609 (inactive),0.228 (inactive),0.219,-0.244
COc1ccc([Si](C)(C)[C@@H]2[C@@H](CC(=O)N(CCO)Cc3ccccc3)O[C@]3(C(=O)N(Cc4cccc(N5CCC5=O)c4)c4ccccc43)[C@H]2C)cc1,-1.45,1.5,-2.2,-2.55,-4.06,0.952,-0.0485 (inactive),-0.917,-0.523,-1.82 (inactive),-1.51,0.328 (inactive),-2.9 (inactive),-0.645 (inactive),0.708 (inactive),1.32 (inactive),0.882 (inactive),-0.0661 (inactive),-2.08,0.154
CC[C@@H]1C=C(C(=O)O)[C@H](c2ccccc2)N1S(=O)(=O)c1ccc([N+](=O)[O-])cc1,-0.353,-0.49,0.271,0.0363,0.0806,0.414,-0.375 (inactive),0.769,-0.877,0.0551 (inactive),0.244,0.736 (inactive),-0.253 (inactive),0.264 (inactive),-0.461 (inactive),-0.1 (inactive),-2.44 (inactive),-1.84 (inactive),0.0416,0.101
COc1cc2c(cc1OC)CN(C(=O)[C@H]1[C@@H]3C(=O)O[C@@H](c4ccccc4)[C@@H](c4ccccc4)N3[C@@H](c3ccc(O)cc3)[C@]13C(=O)Nc1ccc(C#CC4(O)CCCCCC4)cc13)CC2,0.273,-0.0218,-0.155,-0.369,-0.66,-1.37,-0.263 (inactive),-0.34,0.432,1.24 (inactive),0.496,0.076 (inactive),-0.4 (inactive),-0.543 (inactive),0.89 (inactive),0.087 (inactive),-0.463 (inactive),-0.794 (inactive),1.15,0.364
O=C1C2C=CC(C(O)C(c3ccccc3)c3ccccc3)N(Nc3ccc([N+](=O)[O-])cc3)C2C(=O)N1c1ccccc1 (stereo not given),-0.727,-0.97,0.585,-0.224,-0.986,0.581,-0.735 (inactive),0.213,-1.44,0.452 (inactive),0.867,0.852 (inactive),0.0597 (inactive),0.665 (inactive),0.89 (inactive),0.601 (inactive),-1.12 (inactive),0.058 (inactive),-1.03,0.0553
CC[C@H]1C2=C3C(CC[C@H]4C(OC)OC[C@](C)([C@@H]34)N(C(=O)OC(C)(C)C)C2)C(CO)C1CO (stereo not given in full),-0.499,0.561,0.656,1,0.586,-0.528,0.0846 (inactive),-0.38,-1.26,-1.28 (inactive),-0.453,0.145 (inactive),-0.713 (inactive),-0.929 (inactive),0.452 (inactive),-0.681 (inactive),-0.0328 (inactive),0.753 (inactive),-0.141,0.26
